In PubChem BioAssay (Tox21) one finds Potency, outcome and max activation data, which are given here for ten compounds.

A short description of assay [1]: Human pregnane X receptor (PXR) small molecule agonists, qHTS cell viability counter screen (AID 1346977). Also: nearly all actives have a fitted effect of over 50% in size. Also: potency is read from the fitted curve at half-maximal effect. A digest of the protocol:
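PXR-Luc HepG2, 2,000 cells/well, 5% charcoal-stripped FBS; 5hr settle; cpd 24hr, 37C/5% CO2; CellTiter-Fluor at 23hr, read 1hr later (fluorescence).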

Assay [2] can be described thus: Caspase-3/7 induction in HepG2 cells by small molecules, qHTS assay (AID 1346978). Also: nearly all actives have a fitted effect of over 15% in size. Also: potency is read from the fitted curve at half-maximal effect. A digest of the protocol: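 Caspase-3/7 induction was measured by Caspase-Glo 3/7 luminescence (30 min, room temperature) after a 17 hr compound exposure of wild-type HepG2 cells seeded at 2,000 per well and pre-incubated 5 hr.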
Assay [3] is described as follows: Caspase-3/7 induction in CHO-K1 cells by small molecules, qHTS cell viability counter screen (AID 1346979). Also: nearly all actives have a fitted effect of over 35% in size. The method in brief: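 Cells (CHO-K1, wild type) are plated at 1,500 per well and incubated 5hr. Test compounds in DMSO are then pinned in, followed by 16hr at 37C and 5% CO2. Viability is read by CellTiter-Fluor fluorescence after 1hr.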
On the technique in general: In qHTS, concentration-response curves come from the screen itself.

Assay [4] in a line: Caspase-3/7 induction in CHO-K1 cells by small molecules, qHTS assay (AID 1346980). Also: nearly all actives have a fitted effect of over 15% in size. A digest of the protocol: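 Luminescent Caspase-Glo 3/7 read (30min, room temperature) quantified apoptosis induction. Cells were wild-type CHO-K1, treated with compound for 17hr at 37 C and 5% CO2.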
A short description of assay [5]: Caspase-3/7 induction in HepG2 cells by small molecules, qHTS cell viability counter screen (AID 1346981). Also: nearly all actives have a fitted effect of over 30% in size. Also: potency is read from the fitted curve at half-maximal effect. The method in brief: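 Wild-type HepG2 cells, 2,000/well, settled 5 hr at 37 C, 5% CO2 before compound addition. Viability read by CellTiter-Fluor fluorescence, reagent added after 16 hr compound exposure, then 1 hr at 37C, in the same wells as the caspase read.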

In assay [6] the target is Nuclear receptor subfamily 1 group I member 2 (Homo sapiens) (UniProt O75469). Description: Human pregnane X receptor (PXR) small molecule agonists, qHTS assay (AID 1346982). Also: nearly all actives have a fitted effect of over 35% in size. Also: potency is read from the fitted curve at half-maximal effect. The method in brief:
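PXR-Luc HepG2 reporter cells (CYP3A4-driven luciferase) in 5% charcoal-stripped FBS medium, plated 5 h before compound addition, then treated 24 h at 37C. Luciferase read by ONE-Glo luminescence after 30 min at room temperature.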

Assay [7] addresses Cytochrome P450 2D6 (Homo sapiens) (UniProt P10635). Put plainly: Cytochrome P450 Family 2 Subfamily D Member 6 (CYP2D6) small molecule antagonists: luciferase reporter qHTS assay (AID 1671196). Also: nearly all actives have a fitted effect of over 50% in size. Also: potency is read from the fitted curve at half-maximal effect. A digest of the protocol:
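Cell-free P450-Glo system: CYP2D6 with proluciferin substrate was pre-incubated with compound for 10 min, then reacted with NADPH regeneration for 1 h at room temperature. Luciferin product was detected after 20 min, and data were reported as relative luminescence units.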
Background: In a reporter assay the amount or activity of a reporter protein is the signal.

The target of assay [8] is Cytochrome P450 2C19 (Homo sapiens) (UniProt P33261). Put plainly: Cytochrome P450 Family 2 Subfamily C Member 19 (CYP2C19) small molecule antagonists: luciferase reporter qHTS assay (AID 1671197). Also: nearly all actives have a fitted effect of over 65% in size. Also: potency is read from the fitted curve at half-maximal effect. A digest of the protocol:
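P450-Glo CYP2C19 screening system; proluciferin substrate; DMSO compound stocks; 10 min RT preincubation; NADPH regeneration, 1 h at 37C; luciferin detection reagent, 20 min RT; luminescence as RLU.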

Assay [9] addresses Cytochrome P450 2C9 (Homo sapiens) (UniProt P11712). Description: Cytochrome P450 Family 2 Subfamily C Member 9 (CYP2C9) small molecule antagonists: luciferase reporter qHTS assay (AID 1671198). Also: series mostly up to about 120 µM; nearly all actives have a fitted effect of over 50% in size. A digest of the protocol:
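Enzyme-substrate mix preincubated with compound 10 min at room temperature; reaction started with NADPH regeneration solution, 1 h 37C. Luminescent luciferin product read after 20 min detection reagent.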

Assay [10] has as its target Voltage-gated inwardly rectifying potassium channel KCNH2 (Homo sapiens) (UniProt Q12809). Put plainly: Human Ether-a-go-go-Related Gene (hERG) channel small molecule antagonists: fluorescence cell-based qHTS assay (AID 1671200). Also: nearly all actives have a fitted effect of over 50% in size. Also: potency is read from the fitted curve at half-maximal effect. A digest of the protocol:
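Channel function was assessed by thallium flux. Cells seeded the previous day and kept at 37 C took up FluxOR II dye over 1 h in the dark at room temperature, then sat another 10 min before stimulation.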
(In general: Block of hERG is tested as a sign of cardiac risk.)

In assay [11] the target is Cytochrome P450 3A4 (Homo sapiens) (UniProt P08684). Put plainly: Cytochrome P450 Family 3 Subfamily A Member 4 (CYP3A4) small molecule antagonists: luciferase reporter qHTS assay (AID 1671201). Also: nearly all actives have a fitted effect of over 50% in size. Also: potency is read from the fitted curve at half-maximal effect. The method in brief: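 Compounds in DMSO were pin-transferred onto CYP3A4 enzyme-substrate mix and held 10 min at room temperature. NADPH regenerating solution started the reaction for 1 h; luciferin detection reagent stopped it, and luminescence was read after 20 min.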
Sequence of Cytochrome P450 3A4 (Homo sapiens) (P08684 whole entry, looked up): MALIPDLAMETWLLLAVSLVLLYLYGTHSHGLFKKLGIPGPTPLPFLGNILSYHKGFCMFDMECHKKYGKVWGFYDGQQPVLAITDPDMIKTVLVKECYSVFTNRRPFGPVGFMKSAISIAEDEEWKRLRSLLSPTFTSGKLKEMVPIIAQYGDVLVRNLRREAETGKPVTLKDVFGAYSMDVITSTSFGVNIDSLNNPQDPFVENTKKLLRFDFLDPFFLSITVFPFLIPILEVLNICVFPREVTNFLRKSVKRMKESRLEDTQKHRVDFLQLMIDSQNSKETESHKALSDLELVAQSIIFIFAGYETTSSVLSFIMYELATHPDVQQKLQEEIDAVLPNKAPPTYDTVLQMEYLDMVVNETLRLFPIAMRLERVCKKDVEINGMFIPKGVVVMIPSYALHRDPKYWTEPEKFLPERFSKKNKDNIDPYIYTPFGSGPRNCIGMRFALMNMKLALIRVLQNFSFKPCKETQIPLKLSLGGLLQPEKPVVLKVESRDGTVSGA

Assay [12] deals with Cytochrome P450 1A2 (Homo sapiens) (UniProt P05177). Put plainly: Cytochrome P450 Family 1 Subfamily A Member 2 (CYP1A2) small molecule antagonists: luciferase reporter qHTS assay (AID 1671199). Also: nearly all actives have a fitted effect of over 50% in size. Also: potency is read from the fitted curve at half-maximal effect. A digest of the protocol: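 P450-Glo CYP1A2 enzyme–proluciferin substrate mix with compound 10 min at room temperature, then NADPH regeneration 1 h at room temperature. Luciferin detection reagent added, luminescence read after 20 min; furafylline positive control.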
Sequence of Cytochrome P450 1A2 (Homo sapiens) (P05177 whole entry, looked up): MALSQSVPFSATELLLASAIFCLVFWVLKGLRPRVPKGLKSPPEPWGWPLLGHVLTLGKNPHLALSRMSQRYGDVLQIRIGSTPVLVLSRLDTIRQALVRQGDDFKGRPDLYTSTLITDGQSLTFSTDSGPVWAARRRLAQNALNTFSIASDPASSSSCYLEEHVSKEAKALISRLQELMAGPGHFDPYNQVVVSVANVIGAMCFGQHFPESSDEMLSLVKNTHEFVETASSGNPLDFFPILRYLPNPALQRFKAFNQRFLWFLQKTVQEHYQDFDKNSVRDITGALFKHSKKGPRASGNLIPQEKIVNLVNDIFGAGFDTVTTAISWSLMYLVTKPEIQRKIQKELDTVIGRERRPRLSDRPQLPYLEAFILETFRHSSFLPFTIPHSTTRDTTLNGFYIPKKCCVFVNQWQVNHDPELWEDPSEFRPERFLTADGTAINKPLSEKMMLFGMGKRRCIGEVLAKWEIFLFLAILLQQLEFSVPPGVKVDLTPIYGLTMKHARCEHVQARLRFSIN

The target of assay [13] is Nuclear receptor subfamily 1 group I member 2 (Rattus norvegicus) (UniProt Q9R1A7). Put plainly: Rat pregnane X receptor (rPXR) activation by small molecules, qHTS assay (AID 1346983). Also: nearly all actives have a fitted effect of over 20% in size. The note with it: rPXR luciferase reporter cells, One-Glo luminescence, 24 h; max activation: stronger effect = higher value. The method in brief: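 Luminescent readout (One-Glo luciferase, 30 min room temperature) followed 24 hr compound treatment at 37 C of rPXR cells plated 2,000 per well and preincubated 5hr; qHTS format with compounds delivered in DMSO.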
Sequence of Nuclear receptor subfamily 1 group I member 2 (Rattus norvegicus) (Q9R1A7 whole entry, looked up): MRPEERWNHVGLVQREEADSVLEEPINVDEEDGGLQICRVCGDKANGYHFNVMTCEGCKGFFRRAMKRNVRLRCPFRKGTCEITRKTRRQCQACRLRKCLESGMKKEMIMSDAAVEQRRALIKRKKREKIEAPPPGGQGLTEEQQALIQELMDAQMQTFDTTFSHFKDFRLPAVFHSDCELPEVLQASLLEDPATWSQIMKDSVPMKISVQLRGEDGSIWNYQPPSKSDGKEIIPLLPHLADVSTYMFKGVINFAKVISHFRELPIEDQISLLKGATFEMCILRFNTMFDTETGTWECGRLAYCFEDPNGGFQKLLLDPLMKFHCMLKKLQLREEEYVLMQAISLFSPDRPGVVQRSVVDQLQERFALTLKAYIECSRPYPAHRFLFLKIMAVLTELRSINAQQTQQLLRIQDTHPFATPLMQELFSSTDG

Assay [14] addresses Nuclear receptor subfamily 1 group I member 2 (Homo sapiens) (UniProt O75469). Description: CYP3A4 induction through human pregnane X receptor (PXR) by small molecules, qHTS assay (AID 1346984). Also: nearly all actives have a fitted effect of over 40% in size. A digest of the protocol:
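DPX-2 HepG2 cells carrying a PXR response element and CYP3A4-promoter luciferase construct, treated with compounds 24 hr at 37C. Then P450-Glo CYP3A4 Luciferin-IPA substrate (3uM final) for 3 hr at 37C, One-Glo added, luminescence read.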

Assay [15] shares this target. Description: Human pregnane X receptor (PXR) activation by small molecules, qHTS assay (AID 1346985). Also: nearly all actives have a fitted effect of over 40% in size. The method in brief: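 DPX-2 cells (HepG2 co-transfected with a PXR response element and a CYP3A4-promoter luciferase construct) were seeded at 2,000 per well, rested 5 hr at 37C, then exposed to DMSO-dissolved compounds for 24 hr. Activation was read as luciferase luminescence.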

Unmarked numbers belong to inactive results. Records with an inconclusive call do not appear. Calls of active or inactive are those of the source. Calls follow the shape of the dose curve; as a rule, active = well fitted curve in the direction sought with a large enough effect in the repeat runs; inconclusive = weak or mixed curves; inactive = no such curve, though single readings can be large; an effect the other way counts as inactive or inconclusive.
% is scaled to controls: 0 for no effect and ±100 for the full control effect.

Sequence of Voltage-gated inwardly rectifying potassium channel KCNH2 (Homo sapiens) (Q12809 whole entry, looked up): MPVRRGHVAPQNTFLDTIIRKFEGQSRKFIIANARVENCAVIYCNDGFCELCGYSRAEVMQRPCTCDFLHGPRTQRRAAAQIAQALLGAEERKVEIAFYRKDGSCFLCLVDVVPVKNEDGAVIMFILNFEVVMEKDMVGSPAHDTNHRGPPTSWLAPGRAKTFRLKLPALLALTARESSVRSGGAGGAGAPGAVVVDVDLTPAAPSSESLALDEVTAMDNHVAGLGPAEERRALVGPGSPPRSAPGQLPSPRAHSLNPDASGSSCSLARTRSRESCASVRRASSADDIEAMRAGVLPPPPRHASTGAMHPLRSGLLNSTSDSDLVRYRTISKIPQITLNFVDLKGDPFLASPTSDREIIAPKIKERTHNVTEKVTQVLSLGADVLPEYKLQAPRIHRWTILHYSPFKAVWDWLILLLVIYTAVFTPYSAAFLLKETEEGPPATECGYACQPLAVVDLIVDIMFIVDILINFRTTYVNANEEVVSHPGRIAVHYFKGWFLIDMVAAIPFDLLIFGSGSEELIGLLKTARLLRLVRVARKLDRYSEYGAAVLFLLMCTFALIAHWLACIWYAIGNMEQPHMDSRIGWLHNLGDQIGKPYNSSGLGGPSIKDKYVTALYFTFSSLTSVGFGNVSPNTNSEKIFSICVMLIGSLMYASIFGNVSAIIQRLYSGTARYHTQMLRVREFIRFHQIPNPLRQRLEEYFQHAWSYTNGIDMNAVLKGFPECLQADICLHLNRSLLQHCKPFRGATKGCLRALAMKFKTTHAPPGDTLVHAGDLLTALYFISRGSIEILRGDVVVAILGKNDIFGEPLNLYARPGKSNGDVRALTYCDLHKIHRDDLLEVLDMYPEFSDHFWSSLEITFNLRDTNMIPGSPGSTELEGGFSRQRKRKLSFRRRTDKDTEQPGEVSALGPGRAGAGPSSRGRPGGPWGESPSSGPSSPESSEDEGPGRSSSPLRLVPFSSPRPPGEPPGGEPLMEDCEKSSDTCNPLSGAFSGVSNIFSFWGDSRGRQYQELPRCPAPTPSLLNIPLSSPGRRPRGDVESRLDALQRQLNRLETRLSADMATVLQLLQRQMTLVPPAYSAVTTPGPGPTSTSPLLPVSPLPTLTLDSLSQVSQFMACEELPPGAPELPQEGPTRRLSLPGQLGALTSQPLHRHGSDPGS
Sequence of Cytochrome P450 2C19 (Homo sapiens) (P33261 whole entry, looked up): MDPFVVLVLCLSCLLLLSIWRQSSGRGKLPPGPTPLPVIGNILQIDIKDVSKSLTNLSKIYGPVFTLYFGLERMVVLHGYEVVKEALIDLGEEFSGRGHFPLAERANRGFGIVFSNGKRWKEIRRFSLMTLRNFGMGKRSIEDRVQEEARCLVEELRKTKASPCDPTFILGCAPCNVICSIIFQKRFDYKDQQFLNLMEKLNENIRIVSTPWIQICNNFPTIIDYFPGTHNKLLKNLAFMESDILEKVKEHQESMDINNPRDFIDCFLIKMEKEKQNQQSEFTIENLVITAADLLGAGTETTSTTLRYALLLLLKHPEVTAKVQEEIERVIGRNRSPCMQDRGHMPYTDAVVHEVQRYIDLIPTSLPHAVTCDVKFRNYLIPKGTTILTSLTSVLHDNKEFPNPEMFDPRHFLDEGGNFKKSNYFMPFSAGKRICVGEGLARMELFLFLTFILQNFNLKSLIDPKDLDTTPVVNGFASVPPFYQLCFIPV
Sequence of Nuclear receptor subfamily 1 group I member 2 (Homo sapiens) (O75469 whole entry, looked up): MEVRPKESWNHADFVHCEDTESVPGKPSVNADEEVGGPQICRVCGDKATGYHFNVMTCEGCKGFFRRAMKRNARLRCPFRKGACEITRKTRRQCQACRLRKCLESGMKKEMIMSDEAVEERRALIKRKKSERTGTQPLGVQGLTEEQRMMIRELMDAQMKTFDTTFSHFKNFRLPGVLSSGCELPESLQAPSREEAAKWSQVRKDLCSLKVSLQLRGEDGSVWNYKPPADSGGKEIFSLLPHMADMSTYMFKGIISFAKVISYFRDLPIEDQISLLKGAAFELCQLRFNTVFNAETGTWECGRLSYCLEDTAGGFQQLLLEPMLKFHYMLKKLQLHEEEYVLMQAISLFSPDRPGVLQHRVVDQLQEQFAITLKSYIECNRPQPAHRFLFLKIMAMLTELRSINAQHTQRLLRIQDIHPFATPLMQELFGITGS
Sequence of Cytochrome P450 2D6 (Homo sapiens) (P10635 whole entry, looked up): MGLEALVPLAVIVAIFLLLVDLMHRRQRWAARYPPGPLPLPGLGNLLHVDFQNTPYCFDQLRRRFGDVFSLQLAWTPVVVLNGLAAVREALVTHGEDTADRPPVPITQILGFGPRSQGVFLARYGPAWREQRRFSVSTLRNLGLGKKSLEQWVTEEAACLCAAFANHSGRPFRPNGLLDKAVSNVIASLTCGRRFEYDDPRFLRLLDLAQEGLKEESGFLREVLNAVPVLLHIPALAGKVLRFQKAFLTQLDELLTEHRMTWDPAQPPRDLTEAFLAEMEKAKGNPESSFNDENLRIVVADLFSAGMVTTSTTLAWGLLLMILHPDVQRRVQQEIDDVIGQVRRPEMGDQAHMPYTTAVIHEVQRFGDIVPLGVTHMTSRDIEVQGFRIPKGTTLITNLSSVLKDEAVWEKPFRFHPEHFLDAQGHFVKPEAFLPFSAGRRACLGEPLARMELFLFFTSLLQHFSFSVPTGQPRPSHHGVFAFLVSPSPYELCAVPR
Sequence of Cytochrome P450 2C9 (Homo sapiens) (P11712 whole entry, looked up): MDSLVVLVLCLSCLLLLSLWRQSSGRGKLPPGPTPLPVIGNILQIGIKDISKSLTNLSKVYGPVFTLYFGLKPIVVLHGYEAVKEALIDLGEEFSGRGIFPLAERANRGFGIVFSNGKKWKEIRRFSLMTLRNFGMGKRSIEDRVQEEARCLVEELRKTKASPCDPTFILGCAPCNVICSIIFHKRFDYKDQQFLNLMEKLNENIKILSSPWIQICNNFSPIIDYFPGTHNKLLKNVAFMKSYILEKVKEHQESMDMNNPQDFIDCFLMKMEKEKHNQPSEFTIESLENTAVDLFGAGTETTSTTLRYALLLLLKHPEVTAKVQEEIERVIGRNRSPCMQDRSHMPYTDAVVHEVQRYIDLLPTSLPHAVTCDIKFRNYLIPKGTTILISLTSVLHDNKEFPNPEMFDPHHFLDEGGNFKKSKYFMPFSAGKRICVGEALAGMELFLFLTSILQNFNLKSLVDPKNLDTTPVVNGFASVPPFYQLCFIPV

As to `COc1ccc(C)cc1`, the Potency entry in assay [1], in [2], in assay [3], in assay [5], in assay [6] and in assay [9] was “inactive” in each case. For the same compound, the Potency result in assay [10] and in assay [11] was “inactive” throughout. Also, the outcome in assay [4] was inactive. In addition, the Potency is 17.8 µM (active) in assay [7] and 79.6 µM (active) in assay [8].

With `O=C(C(=O)c1ccco1)c1ccco1`, the Potency result in [1], in assay [2], in [5], in assay [6], in assay [9] and in assay [10] was “inactive” throughout. Further, the result in [4] was inactive. Besides, the results for the Potency in [8] and in assay [12] were 80.4 µM (active) and 35.9 µM (active), respectively.

Consider `CC(CO)(CO)C(=O)O`, for which the Potency entry in [1], in assay [2], in [3], in assay [5], in [6] and in [7] was “inactive” throughout. Moreover, the Potency entry in assay [9] and in assay [11] was “inactive” throughout. For the same compound, in [4], the outcome was inactive. The Potency in assay [8] was 72.4 µM (active).

As to `O[C@@H](CNC[C@H](O)[C@H]1CCc2cc(F)ccc2O1)[C@@H]1CCc2cc(F)ccc2O1`, the Potency in assay [1] is 29.8 µM (active); in [2], 33.5 µM (active); in assay [7], 0.275 µM (active); in assay [10] it was 2.68 µM (active). Moreover, the Potency result in [6], in [8], in assay [9], in assay [12] and in [11] was “inactive” throughout.

For `CCOC(=O)C(C)O` (centres undefined), the Potency entry in [1], in [2], in [3], in assay [5], in assay [6] and in [7] was “inactive” throughout. In addition, the Potency entry in [8], in [9], in assay [12] and in assay [11] was “inactive” in each case. Also, the compound was classed as inactive in assay [4].

`Nc1nc2ccc(OC(F)(F)F)cc2s1`: the Potency result in [1], in assay [2] and in assay [5] was “inactive” throughout. The result in assay [4] was inactive. The Potency in assay [6] was 13.3 µM (active).

Regarding `Cc1ccc2c(c1[N+](=O)[O-])C(=O)c1ccccc1C2=O`, the Potency in assay [1] is 3.78 µM (active); in assay [2], 5.99 µM (active); in [5] it was 3 µM (active); in assay [6], 1.9 µM (active); in [12], 4.93 µM (active); in assay [11], 15.6 µM (active). Further, the result in [4] was inactive. Further, the Potency result in assay [7], in assay [8], in assay [9] and in [10] was “inactive” each time.

Regarding `C=Cc1ccc(OC(C)=O)cc1`, the Potency entry in assay [1], in assay [2], in assay [3], in assay [5], in [7] and in assay [8] was “inactive” each time. In addition, the Potency result in assay [9], in assay [10] and in assay [11] was “inactive” throughout. Further, the compound was called inactive in assay [4].

As to `CC(=O)OC(C)C[N+](C)(C)C` (centres undefined), the Potency entry in assay [1], in assay [2], in assay [5], in assay [6], in [14] and in assay [15] was “inactive” throughout. In addition, the Potency result in assay [7], in assay [8], in [9] and in assay [11] was “inactive” each time. For the same compound, the result in assay [4] was inactive. Further, in assay [13], the max activation is -2.41%.

On to `C=CC(=O)NC(C)C`, for which the Potency entry in assay [1], in assay [2], in [3], in [5], in assay [6] and in assay [7] was “inactive” each time. Also, the Potency result in assay [8], in [9], in assay [10] and in assay [11] was “inactive” in each case. Also, in assay [4], the compound was called inactive.
